High-throughput results as filed in PubChem BioAssay.
This is a sample that favours compounds with a hit; in the whole collection about 11% have one here.
JMJD2A Tudor = blocks the human JMJD2A Tudor domain; 390,000 tested, 4.4% active; AlphaScreen JMJD2A-Tudor / H3K4me3 peptide binding; Potency, µM (titrated, usually from 114 µM), for the others: at the highest dose activity change, negative = inhibition, hits mostly inhibitors; AID 504339; note: % is set by controls: 0 for no effect and ±100 for the full control effect; nearly all actives have a fitted effect of over 50% in size
L3MBTL1 block = blocks human L3MBTL1. 230,000 tested, 0.66% active. Q9Y468. AlphaScreen L3MBTL1–H3K9me1 peptide binding. Potency, µM (series often up to 57.1 µM), without a hit: top-dose activity, negative = inhibition, most hits filed as inhibitors. AID 485360; note: % is set by controls: 0 for no effect and ±100 for the full control effect; nearly all actives have a fitted effect of over 60% in size
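L3MBTL1 50 nM + b-AHA-H3(1-15)K9me1 75 nM, 30 min RT; compound added, 30 min RT; streptavidin donor/Ni-chelate acceptor beads 10 ug/mL each final, 30 min RT dark; AlphaScreen read.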
HP1b chromo inh = HP1-beta chromodomain-methylated histone interaction inhibition; P83916; AlphaScreen HP1-beta / biotin-H3K9me3 peptide binding; Potency, µM (doses to about 114 µM), for the others: at the highest dose activity change, negative = inhibition, most hits filed as inhibitors; 390,000 tested, 0.56% active; AID 540317; note: nearly all actives have a fitted effect of over 70% in size
Target sequence (P83916 whole entry, looked up): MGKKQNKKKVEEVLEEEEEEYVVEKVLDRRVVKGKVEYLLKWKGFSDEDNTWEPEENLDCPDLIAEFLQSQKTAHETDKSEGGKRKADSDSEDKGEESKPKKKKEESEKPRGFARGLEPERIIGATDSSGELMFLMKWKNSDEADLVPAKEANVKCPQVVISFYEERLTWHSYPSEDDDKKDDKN
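HP1-beta protein (50 nM final) preincubated 30 min at room temperature with biotinylated H3(1-18)K9me3 peptide (50 nM) in PBS pH 7.4, 0.01% Tween-20, then compound added for 30 min. AlphaScreen streptavidin donor/nickel chelate acceptor beads (10 ug/mL final), 30 min dark, luminescence read.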
BAZ2B inh = BAZ2B (human) inhibition. Q9UIF8. AlphaScreen BAZ2B-H3K14Ac peptide displacement. Potency, µM (highest dose often 114 µM), inactives show at the top dose activity change, negative = inhibition, hits mostly inhibitors. 360,000 tested, 4.4% active. AID 504333; note: % is set by controls: 0 for no effect and ±100 for the full control effect; nearly all actives have a fitted effect of over 60% in size
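AlphaScreen displacement of biotin-H3(5-23)K14Ac peptide (50 nM final) from BAZ2B (50 nM final) in PBS pH 7.4, 0.01% Tween-20; complex preformed 30 min RT, then compounds (top 110 uM) 30 min RT, beads 20 min dark.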
G9a block = inhibitors of human histone lysine methyltransferase G9a. Q96KQ7. G9a H3K9 monomethylation, AlphaScreen, 2 h. Potency, µM (top dose mostly 102 µM), inactives show at the top dose activity, negative = inhibition, actives largely listed as inhibitors. 350,000 tested, 8.8% active; note: % is set by controls: 0 for no effect and ±100 for the full control effect; nearly all actives have a fitted effect of over 75% in size
Target sequence (Q96KQ7 913-1193 limits assumed): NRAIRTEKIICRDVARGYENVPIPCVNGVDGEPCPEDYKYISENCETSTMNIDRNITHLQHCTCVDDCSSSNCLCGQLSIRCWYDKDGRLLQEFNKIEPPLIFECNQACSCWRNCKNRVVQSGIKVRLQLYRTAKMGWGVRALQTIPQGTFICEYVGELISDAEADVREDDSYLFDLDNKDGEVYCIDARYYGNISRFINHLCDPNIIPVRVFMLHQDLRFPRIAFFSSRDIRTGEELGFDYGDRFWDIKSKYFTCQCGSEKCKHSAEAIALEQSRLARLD
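Chemiluminescent proximity detection of H3K9 monomethylation, read after 10 min bead incubation in the dark. Reaction: 20 nM G9a, 500 nM biotin-H3K9 peptide, 20 uM SAM cofactor, 2 h, room temperature, following 15 min enzyme-compound preincubation.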
An asterisk follows results filed as active; ? = inconclusive; / = not tested or not shown; ! = not active in a repeat; [ ] = dose if it differs, or a comment. Calls come from the whole dose curve; as a rule, active = well fitted inhibition curve with a large enough effect; inconclusive = small, poorly fitted or top-dose-only effect; inactive = no such curve, though single readings can be large or run the other way. Potency is the fitted concentration of half-maximal effect.

SMILES | JMJD2A Tudor | L3MBTL1 block | HP1b chromo inh | BAZ2B inh | G9a block
Cc1ccc(Nc2nc(-c3c(C)nc4ncccn34)cs2)cc1 | ? | -13% | -37% | ? | 40µM*
COc1ccc(-n2cc(C(=O)N(C)c3cc(C)ccc3OC)c3ccccc3c2=O)cc1 | -13% | / | 25% | ? | ?
CC(=O)Oc1ccc(C(=O)[C@H]2[C@H]3C(=O)N(c4ccc(C)cc4C)C(=O)[C@H]3[C@@H]3C=CC=NN32)cc1 | ? | -22% | -22% | -36% | 3.5µM*
CCOC(=O)c1c[nH]n(-c2ccccc2)c1=O | -8% | / | 31% | -6% | -36%
Nc1nc(NCc2ccco2)nc(NC2CCCCC2)c1[N+](=O)[O-] | -3% | -3% | 0% | 2% | 0%
COc1ccc(CNC(=O)CN2C(=O)NC(c3ccccc3)(c3ccccc3)C2=O)cc1OC | -26% | / | 7% | / | /
COC(=O)c1ccc(C2NC(=O)CCC2[N+](=O)[O-])cc1 (stereo not given) | -6% | / | 6% | -2% | 0%
Cc1ccc2c(c1)Sc1c(ccc3ccccc13)N2 | ? | -23% | ? | 40µM* | ?
O=C(Nc1ccc2nc(-c3ccc4nc[nH]c4c3)[nH]c2c1)c1cccs1 | -35%[57.1 µM] | 10% | ? | -28% | 22µM*
Cc1nnc(NC(=O)CSc2ccccc2N)s1 | -18% | -4% | 27% | 6% | 6%
C=CCn1c(C)cc(-c2csc(NC(=O)CCc3nc4ccccc4c(=O)[nH]3)n2)c1C | -26% | -9% | -2% | ? | 32µM*
Cc1sc2nc(C3CC3)nc(SCC(=O)NCc3ccco3)c2c1C | -15% | -7% | 26% | -13% | 50µM*
COc1cc(/C=C2/SC(=S)N(CCC(=O)Nc3ccccc3)C2=O)cc(OC)c1OC | -12% | / | 20% | -17% | -10%
CCOC(=O)C1/C(=N\O)CC(C)(O)C(C(=O)OCC)C1c1ccc(N(C)C)cc1 (stereo not given) | -36% | / | 15% | 79µM* | 18µM*
Cc1cc(S(=O)(=O)N2CCC(N3CCCCC3)CC2)ccc1-n1cnnn1 | -12% | -27% | 32% | ? | 50µM*
COc1ccc(/C(C)=N/NC(=O)CNC(=O)Cc2ccccc2)c(OC)c1 | -9% | 13% | 43% | 2% | /
COc1ccc(NC(=O)c2ccc(-c3ccc([N+](=O)[O-])cc3)o2)cc1OC | ? | -14% | -17% | ? | 79µM*
O=C(c1ccccc1)N1CCN(c2ccc([N+](=O)[O-])cc2-n2cccc2)CC1 | ? | / | 19% | 28µM* | /
COc1cc2c(cc1OC)/C(=C/C(=O)c1ccc(F)cc1)NCC2 | ? | / | -30% | 50µM* | 79µM*
COc1cc(CN2CCc3ccc(NC(=O)CCc4ccccc4OC)cc3C2)ccc1O | ? | / | 17% | -30% | 45µM*
CCc1ccc(Nc2n[n+](-c3ccccc3)c(-c3c(Cl)cccc3Cl)s2)cc1 | 16µM* | ? | -5% | 8.9µM* | 14µM*
CCOC(=O)CC(=O)CSc1nc(-c2ccccc2)cc(-c2ccccc2)c1C#N | 16% | 17% | 44% | 11% | 31%
COc1ccc(N2CCCC2)c(NC(=O)c2ccc([N+](=O)[O-])o2)c1 | 28µM* | / | 35µM* | 14µM* | ?
Cc1ccc(Cl)cc1N1CCN(C(=O)Cn2cnc3sc(C)c(S(=O)(=O)N4CCC(C)CC4)c3c2=O)CC1 | -2% | / | 29% | 3% | -3%[59 µM]
Cn1cccc1/C=C1\SC(=S)N(NC(=O)c2ccccc2O)C1=O | ? | -17% | ? | 32µM* | 5µM*
SMILES | JMJD2A Tudor | L3MBTL1 block | HP1b chromo inh | BAZ2B inh | G9a block
CCCSc1nc2cc(C)c(C)cc2n1CC(C)O (stereo not given) | -10% | 3% | 18% | ? | 11µM*
O=C1C=C(Nc2ccc(F)cc2)c2ccccc2C1=O | -26% | -19% | -15% | ? | 7.9µM*
CC1CC(C)CN(C(=O)c2cccc(S(=O)(=O)Nc3cc(C(F)(F)F)ccc3Cl)c2)C1 (stereo not given) | -17% | 0% | 26% | 79µM* | ?
CCOc1ccc(N(C)c2ccc(/C=C3/SC(=S)NC3=O)cc2)cc1 | 3.5µM* | -22% | ? | 50µM* | /
Cc1ccccc1C(=O)NCc1ccc2c(c1)CCN2C(=O)c1ccc(F)cc1 | -15% | / | 14% | -8% | 6%[59 µM]
COc1ccc(CNC(=O)c2cnc3sc(N4CCCCCC4)nn3c2=O)cc1 | -4% | / | 13% | -2% | -2%[59 µM]
O=C1C(=O)N(CCc2c[nH]c3ccccc23)C(c2cccnc2)/C1=C(/O)c1ccccc1 (stereo not given) | / | -3% | / | -22% | 50µM*
CC(CNC(=O)c1cncc(O)c1)NC(=O)c1cncc(O)c1 (stereo not given) | 50µM* | -7% | 9% | ? | 45µM*
O=C(CN1CCCN(Cc2ccccc2Cl)S1(=O)=O)NCc1ccccc1 | 4% | / | 35% | -31% | ?
O=C1c2cccnc2C(Nc2ccc(Br)cc2Br)N1Cc1cccs1 (stereo not given) | / | -10% | / | -24% | -24%
CCCC(C(=O)Nc1ccc2c(C)cc(=O)oc2c1)c1ccccc1 (stereo not given) | -24% | / | 13% | 56µM* | 22µM*
Fc1ccc(CNC(=S)NC2CCCC2)cc1 | -1% | 5% | 33% | -6% | 3%
O=C(NNC(=S)NC(=O)c1cccs1)c1cccnc1 | -9% | 3% | 45% | 9% | 45µM*
COC(=O)c1ccc(OC(=O)C2CC(=O)N(c3cccc(C)c3)C2)cc1 (stereo not given) | -6% | -11%[11.4 µM] | 47% | 25% | ?
CCOc1ccc(NC(=O)CSc2nnc(CC)c(CC)n2)cc1 | -9% | / | 20% | -5% | -7%[59 µM]
CCCc1cc(=O)n2[nH]c(-c3ccc(OC)cc3)nc2n1 | 7% | / | 43% | -2% | -10%
O=S(=O)(c1ccccc1)N1CCN(S(=O)(=O)c2ccc3c(c2)OCCO3)CC1 | -11% | / | / | / | /
CC(C)CC(=O)NC(=S)Nc1cc(C(F)(F)F)ccc1N1CCOCC1 | -21% | 1% | 18% | 10% | 79µM*
COc1ccccc1N1CCN(C(=O)c2ccc(Nc3nc4ccccc4n4nnnc34)cc2)CC1 | -18% | / | 22% | 1% | 7%[59 µM]
COc1ccc(C(Nc2ccccn2)c2c(NC(=O)c3ccco3)sc(C)c2C)cc1 (stereo not given) | ? | -8% | 6% | ? | 45µM*
COc1ccc(C(=O)NC(=S)NNC(=O)COc2ccccc2)cc1 | -31% | 18% | ? | 13% | /
CN(C)CCCN1C(=O)c2oc3ccc(Cl)cc3c(=O)c2C1c1cccnc1 (stereo not given) | -8% | -3% | 21% | -32% | 50µM*
COc1ccc(-c2nc3cnc(N4CCNCC4)nc3n(CCC#N)c2=O)cc1 | / | / | / | / | 6%[12.7 µM]
Cc1ccc(NC(=O)Cn2nnc(-c3nc(-c4ccc(Cl)cc4)no3)c2N)cc1C | 9% | / | 28% | -10% | ?
